Values joined by “and” are separate entries in the source; they are usually repeats but may differ in a detail not shown here. Equal values may be shown once. The whole screen tested about 5,500 compounds, of which about 2,000 (36%) were called active. Inconclusive results (about 18%) are left out. Rule as the data show it: active = normalized growth mostly below about 0.91 (no sharp cut-off); inconclusive = no clear call, values can overlap the other calls; inactive = mostly above about 0.92. The list shows a part of the results.
Assay: chemical genetic growth profiling, strain panel (AID 1159580);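 also: tested at 20 µM; growth read once vehicle control cultures reached saturation at 30 °C; 1 = growth at the plate median or of vehicle wells; lower values mean less growth of the strain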
Conditions: S. cerevisiae deletion strains, growth OD

Measured: normalized growth

NS(=O)(=O)c1cc2c(cc1Cl)NC(CSCc1ccccc1)=NS2(=O)=O
inactive: locus YAL021C, strain ccr4, active compounds read low 0.986 | locus YAL026C, strain drs2, active compounds read low 1.01 | locus YAL030W, strain snc1, active compounds read low 1.01 | locus YBL061C, strain skt5, active compounds read low 1.02 | locus YBR009C, strain hhf1, active compounds read low 0.993 | locus YBR021W, strain FUR4, active compounds read low 0.973 | locus YBR023C, strain chs3, active compounds read low 1.04 | locus YBR171W, strain sec66, active compounds read low 1.03 | locus YBR229C, strain ROT2, active compounds read low 0.986 | locus YBR231C, strain swc5, active compounds read low 1.02 | locus YBR279W, strain paf1, active compounds read low 1.01 | locus YCL011C, strain gbp2, active compounds read low 1.01 | locus YCL016C, strain dcc1, active compounds read low 0.993 | locus YCL029C, strain bik1, active compounds read low 0.988 | locus YCL061C, strain MRC1, active compounds read low 1.01 | locus YCL069W, strain vba3, active compounds read low 1.01 | locus YCR088W, strain abp1, active compounds read low 1.01 | locus YDL005C, strain med2, active compounds read low 1 | locus YDL035C, strain GPR1, active compounds read low 1.04 | locus YDL040C, strain nat1, active compounds read low 0.995 | locus YDL074C, strain BRE1, active compounds read low 0.99 | locus YDL101C, strain DUN1, active compounds read low 0.973 | locus YDL134C, strain PPH21, active compounds read low 1.02 | locus YDL185W, strain tfp1, active compounds read low 0.989 | locus YDL192W, strain arf1, active compounds read low 0.997 | locus YDR001C, strain nth1, active compounds read low 1.03 | locus YDR069C, strain doa4, active compounds read low 1.04 | locus YDR101C, strain arx1, active compounds read low 0.987 | locus YDR137W, strain rgp1, active compounds read low 1.02 | locus YDR159W, strain sac3, active compounds read low 1 | locus YDR162C, strain NBP2, active compounds read low 1.03 | locus YDR195W, strain ref2 1.03 | locus YDR297W, strain sur2, active compounds read low 1.02 | locus YDR318W, strain mcm21, active compounds read low 0.991 | locus YDR334W, strain swr1, active compounds read low 1.02 | locus YDR335W, strain msn5, active compounds read low 1.02 | locus YDR388W, active compounds read low 0.978 | locus YDR392W, strain spt3, active compounds read low 0.948 | locus YDR502C, strain sam2, active compounds read low 0.988 | locus YEL003W, strain gim4, active compounds read low 1.03 | locus YEL037C, strain rad23, active compounds read low 1.02 | locus YEL061C, strain CIN8 (second series), active compounds read low 1.05 | locus YEL061C, strain CIN8, active compounds read low 0.995 | locus YER015W, strain faa2, active compounds read low 1.01 | locus YER016W, strain bim1, active compounds read low 1 | locus YER110C, active compounds read low 0.965 | locus YER111C, strain swi4, active compounds read low 1.03 | locus YER155C, strain BEM2 (second series), active compounds read low 1.04 | locus YER155C, strain BEM2, active compounds read low 0.981 | locus YER167W, strain BCK2, active compounds read low 1 | locus YFR010W, strain ubp6, active compounds read low 1.03 | locus YGL078C, strain dbp3, active compounds read low 0.991 | locus YGL086W, strain mad1, active compounds read low 0.989 | locus YGL167C, strain pmr1, active compounds read low 1.03 | locus YGL173C, strain kem1, active compounds read low 1.01 | locus YGL227W, strain vid30, active compounds read low 1.02 | locus YGL240W, strain doc1, active compounds read low 1.03 | locus YGL248W, strain PDE1, active compounds read low 0.98 | locus YGL253W, strain hxk2, active compounds read low 1.01 | locus YGR078C, strain PAC10, active compounds read low 0.986 | locus YGR135W, strain pre9, active compounds read low 0.992 | locus YGR252W, strain gcn5, active compounds read low 1.01 | locus YHR013C, strain ard1, active compounds read low 0.975 | locus YHR027C, strain rpn1, active compounds read low 1.01 | locus YHR030C, strain SLT2, active compounds read low 0.99 and 0.983 | locus YHR079C, strain IRE1 (second series), active compounds read low 0.984 | locus YHR079C, strain IRE1, active compounds read low 0.977 | locus YHR094C, strain hxt1, active compounds read low 0.97 | locus YHR129C, strain ARP1, active compounds read low 0.984 | locus YHR142W, strain chs7, active compounds read low 1.02 | locus YHR200W, strain rpn10, active compounds read low 0.989 | locus YIL066C, strain RNR3, active compounds read low 1.01 | locus YIL073C, strain SPO22, active compounds read low 0.99 | locus YIL125W, strain kgd1, active compounds read low 0.986 | locus YIR030C, strain dcg1, active compounds read low 0.993 | locus YJL092W, strain hpr5, active compounds read low 1.02 | locus YJL095W, strain BCK1 (second series), active compounds read low 1.02 | locus YJL095W, strain BCK1, active compounds read low 0.954 and 0.975 | locus YJL115W, strain asf1, active compounds read low 1.02 | locus YJL129C, strain trk1, active compounds read low 1.06 | locus YJL134W, strain LCB3, active compounds read low 0.987 | locus YJL154C, strain vps35, active compounds read low 1.03 | locus YJL164C, strain tpk1, active compounds read low 0.977 | locus YJL166W, strain qcr8, active compounds read low 1.04 | locus YJL168C, strain set2, active compounds read low 0.992 | locus YJL187C, strain SWE1 (second series), active compounds read low 0.965 | locus YJR043C, strain POL32, active compounds read low 1.04 | locus YJR066W, strain TOR1, active compounds read low 0.931

Reference: PubChem BioAssay AID1159580 (chemical genetic matrix, 2015)
